For this assay, the target named is Thyroid hormone receptor beta (Homo sapiens) (UniProt P10828). The assay is described as follows: Concentration Response Confirmation Assay for Inhibitors of the Interaction of Thyroid Hormone Receptor and Steroid Receptor Coregulator 2. A digest of the protocol: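 Compounds were tested in concentration-response against TRβ LBD (0.6 uM) plus Texas Red-labeled SRC2 20-mer (20 nM), T3 1 uM present. After 5 hr incubation at ambient temperature, reduced polarization (ex 555/em 632 nm) marked inhibition.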

Inconclusive results are not listed. Where a call stands in place of a potency, no number is given. Active and inactive are the calls of the source. Calls follow the shape of the dose curve; as a rule, active = well fitted inhibition curve with a large enough effect; inconclusive = small, poorly fitted or top-dose-only effect; inactive = no such curve, though single readings can be large or run the other way.

Thyroid hormone receptor beta (Homo sapiens), sequence (P10828 whole entry, looked up, the tested form may be a part): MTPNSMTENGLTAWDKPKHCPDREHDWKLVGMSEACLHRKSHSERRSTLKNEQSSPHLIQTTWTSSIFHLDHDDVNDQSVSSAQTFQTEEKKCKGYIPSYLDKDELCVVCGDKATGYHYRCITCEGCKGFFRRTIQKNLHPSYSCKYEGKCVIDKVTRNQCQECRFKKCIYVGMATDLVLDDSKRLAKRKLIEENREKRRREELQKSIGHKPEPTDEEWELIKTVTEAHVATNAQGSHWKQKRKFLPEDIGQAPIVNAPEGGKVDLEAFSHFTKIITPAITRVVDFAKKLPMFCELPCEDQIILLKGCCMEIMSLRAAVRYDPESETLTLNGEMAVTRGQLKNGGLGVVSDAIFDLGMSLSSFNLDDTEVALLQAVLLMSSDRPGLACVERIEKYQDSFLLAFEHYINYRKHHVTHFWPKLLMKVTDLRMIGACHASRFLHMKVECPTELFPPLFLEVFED

In the case of `O=C(Nc1nc2ccc(Cl)cc2s1)c1ccc(N2CCCCC2)c([N+](=O)[O-])c1`, the Potency result is “inactive”. In the case of `Cc1cccc(Cn2c(C(=O)OC(C)C)cc3c2ccn3C)c1` it was “inactive”.

(Values after PubChem BioAssay AID1573 (National Center for Advancing Translational Sciences (NCATS), 2009).)
